In PubChem BioAssay (NCATS):
Records with an inconclusive call do not appear. The source made the active and inactive calls. Calls come from the whole dose curve; as a rule, active = well fitted curve in the direction sought with a large enough effect; inconclusive = small, poorly fitted or top-dose-only effect, or another doubt; inactive = no such curve, though single readings can be large; an effect the other way counts as inactive or inconclusive.

How the values were obtained:
[1] = MultiTox-Fluor Cytotoxicity Assay - LYMP1-001 - Dead Cells (AID 946)
Summary of the method: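 In this qHTS, 15 uM tetraoctylammonium bromide defined 100% and DMSO defined basal activity. Lymphoblastoid cells (LYMP1-001, 2500 per well) received compound for 16 hr at 37 C before a fluorogenic dead-cell substrate readout at 485/520 nm.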

[2] = MultiTox-Fluor Cytotoxicity Assay - LYMP1-001 - Live Cells (AID 947)
[3] = Cell Viability - LYMP1-002 - Assay at 16 hr (AID 948)
Summary of the method: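 LYMP1-002 human lymphoblastoid cells, 2500/well, were treated with compounds for 16 hr at 37 C in complete medium. Viability was read as intracellular ATP by CellTiter-Glo luminescence, and AC50 was derived from a Hill fit to concentration-response data.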

[4] = MultiTox-Fluor Cytotoxicity Assay - LYMP1-002 - Live Cells (AID 955)
Summary of the method: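 Human lymphoblastoid LYMP1-002 cells, 2500/well in complete medium, rested 5 hr at 37 C, then exposed to compounds for 16 hr at 37 C. Live-cell protease cleavage of GF-AFC read by fluorescence (Ex/Em 405/510) after 60 min at room temperature; AC50 from Hill fits.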

[5] = MultiTox-Fluor Cytotoxicity Assay - LYMP1-002 - Dead Cells (AID 960); note: nearly all actives have a fitted effect of over 60% in size
Summary of the method: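 Human lymphoblastoid cells (LYMP1-002), 2500/well in complete medium, were exposed to compounds for 16 hr at 37 C. Dead-cell protease activity was read as bis-AAF-R110 fluorescence (Ex/Em 485/520), normalized to DMSO and 15 uM tetraoctylammonium bromide; AC50 from Hill fits.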

[6] = MultiTox-Fluor Cytotoxicity Assay - LYMP1-003 - Dead Cells (AID 961); note: nearly all actives have a fitted effect of over 70% in size
Summary of the method: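 Acute toxicity is scored as increased dead-cell protease activity in human lymphoblastoid LYMP1-003 cells after 16 h compound exposure in complete culture medium. Activity is normalized to DMSO basal and 15 uM tetraoctylammonium bromide as full response.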

[7] = MultiTox-Fluor Cytotoxicity Assay - LYMP1-003 - Live Cells (AID 962);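 note: cytotoxic hits lower the live-cell protease signal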
Summary of the method: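 LYMP1-003 human lymphoblastoid cells (2500/well) in complete medium were preincubated 5 hr at 37 C, then exposed to compounds for 16 hr at 37 C. Live-cell protease cleavage of GF-AFC read by fluorescence (Ex/Em 405/510); AC50 from Hill fits.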

[8] = Cell Viability - LYMP1-003 - Assay at 24 hr (AID 963)
Summary of the method: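 Human lymphoblastoid LYMP1-003 cells (2500/well) were rested 5 hr at 37 C, then exposed to compounds in complete medium for 24 hr at 37 C. Cellular ATP was quantified by CellTiter-Glo luminescence, and AC50 values came from Hill fits of concentration-response data.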

[9] = Cell Viability - LYMP1-003 - Assay at 40 hr (AID 964); note: series mostly up to about 92 µM; nearly all actives have a fitted effect of over 60% in size
Summary of the method: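 Human lymphoblastoid LYMP1-003 cells, 2500/well in complete medium, rested 5 hr at 37 C, then exposed to compounds for 40 hr at 37 C. Viability read as intracellular ATP by CellTiter-Glo luminescence; AC50 from Hill fits of concentration-response data.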

[10] = Cell Viability - LYMP2-004 (AID 966); note: nearly all actives have a fitted effect of over 65% in size
Summary of the method: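 Human lymphoblastoid cells (2500/well) in complete medium were treated with compounds for 24 hr at 37 C, then intracellular ATP was measured by CellTiter-Glo luminescence. AC50 values came from Hill-equation fits of concentration-response data.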

[11] = Cell Viability - LYMP2-005 (AID 967); note: series mostly up to about 92 µM
Summary of the method: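 Human lymphoblastoid LYMP2-005 cells, 2,500 per well in complete medium, rested 5 h at 37C then compound-treated 24 h at 37C. Intracellular ATP read by CellTiter-Glo luminescence after 30 min at room temperature; AC50 from Hill-equation fits of concentration-response data.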

[12] = Cell Viability - LYMP2-009 (AID 968); note: series mostly up to about 92 µM; nearly all actives have a fitted effect of over 55% in size
[13] = Cell Viability - LYMP2-011 (AID 969); note: nearly all actives have a fitted effect of over 60% in size
Summary of the method: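 Human lymphoblastoid cells (2500/well) were plated in complete medium, preincubated 5 hr at 37 C, then exposed to compounds for 24 hr at 37 C. Intracellular ATP was read by CellTiter-Glo luminescence, and AC50 came from Hill-equation concentration-response fits.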

[14] = Cell Viability - LYMP2-013 (AID 970); note: series mostly up to about 92 µM; nearly all actives have a fitted effect of over 55% in size
Summary of the method: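 Human lymphoblastoid cells, 2500/well, were preincubated 5 hr at 37 C, then treated with compounds for 24 hr at 37 C in complete medium. Intracellular ATP was read by CellTiter-Glo luminescence; AC50 from Hill-equation fits of concentration-response data.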

[15] = Cell Viability - LYMP2-015 (AID 971); note: nearly all actives have a fitted effect of over 55% in size
Summary of the method: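 Human lymphoblastoid cells (2500/well) in complete medium were preincubated 5 hr at 37 C, then compound-treated 24 hr at 37 C. Intracellular ATP was read by CellTiter-Glo luminescence after 30 min at room temperature; AC50 came from Hill-equation concentration-response fits.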

[16] = Cell Viability - LYMP2-017 (AID 972); note: series mostly up to about 92 µM; nearly all actives have a fitted effect of over 55% in size
Summary of the method: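 Human lymphoblastoid cells (2500/well) were seeded in complete medium, held 5 hr at 37 C, then exposed to compounds for 24 hr at 37 C. Intracellular ATP was read by CellTiter-Glo luminescence after 30 min at room temperature, with AC50 values from Hill-equation fits.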

[17] = Cell Viability - LYMP2-019 (AID 973); note: nearly all actives have a fitted effect of over 55% in size
Summary of the method: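 Human lymphoblastoid cells were seeded at 2500 cells/well, preincubated 5 hr at 37 C, then exposed to compounds for 24 hr at 37 C in complete medium. Intracellular ATP was measured by CellTiter-Glo luminescence; AC50 from Hill fits.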

[18] = Cell Viability - LYMP2-021 (AID 974)
Summary of the method: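 Human lymphoblastoid cells (2500/well) were preincubated 5 hr at 37 C, then exposed to compounds for 24 hr at 37 C in complete medium. Intracellular ATP was read by CellTiter-Glo luminescence; AC50 came from Hill-equation fits of concentration-response data.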

[19] = Cell Viability - LYMP2-023 (AID 975)
Summary of the method: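 Human lymphoblastoid cells (2500/well) were preincubated 5 hr at 37 C, then exposed to compounds for 24 hr at 37 C in complete medium. Cellular ATP was read by CellTiter-Glo luminescence, and AC50 came from Hill-equation fits.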

[20] = Cell Viability - LYMP2-003 (AID 965);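 note: cells exposed to compounds for 24 h before reading; nearly all actives have a fitted effect of over 50% in size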
Summary of the method: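 Human lymphoblastoid LYMP2-003 cells, 2500/well, exposed to compounds for 24 h at 37 C in complete medium. Viability read as intracellular ATP by CellTiter-Glo luminescence; AC50 from Hill-equation fits of qHTS concentration-response data.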

Measured: Potency

Cc1ccccc1C=O
not listed: [20]
inactive: all other assays above

[O-]/[N+](=N\O)c1ccccc1
not listed: [11]
inactive: all other assays above

Cc1cccc(C)c1[N+](=O)[O-]
not listed: [8]
inactive: all other assays above

Cc1ccc(Cl)cc1N
not listed: [10] | [11]
inactive: all other assays above

Clc1ccccn1
not listed: [11] | [16]
inactive: all other assays above

Cc1ccccc1C#N
not listed: [8]
inactive: all other assays above

O=Cc1c(Cl)cccc1Cl
not listed: [11] | [13] | [15]
inactive: all other assays above

CC(C)(O)CCC(C)(C)O
not listed: [11]
inactive: all other assays above

Nc1nc2ccccc2[nH]1
not listed: [11]
inactive: all other assays above

CSCCC=O
not listed: [11] | [16]
inactive: all other assays above

NCCCCCCN
not listed: [13] | [18]
inactive: all other assays above

CCCCC(C=O)CC (stereo not drawn)
not listed: [11]
inactive: all other assays above

ClCCl
not listed: [8]
inactive: all other assays above

Cc1cccc(C(=O)O)c1
not listed: [11]
inactive: all other assays above

CCN(Cc1ccccc1)c1ccccc1
not listed: [8]
inactive: all other assays above

C/C(C=O)=C/c1ccccc1
not listed: [13] | [15] | [18]
inactive: all other assays above

CCC(C)=O
not listed: [8]
inactive: all other assays above

Nc1cccc([N+](=O)[O-])c1
not listed: [10]
inactive: all other assays above

CC(C)N(C)C
not listed: [11]
inactive: all other assays above

CC1CCC2CC1C2(C)C (stereo not drawn)
not listed: [10]
inactive: all other assays above

Cc1cc(C)cc([N+](=O)[O-])c1
not listed: [8] | [18]
inactive: all other assays above

CCCCC=O
not listed: [13] | [18]
inactive: all other assays above

C=C(C)C1CC=C(C)C(OC(C)=O)C1 (stereo not drawn)
not listed: [11] | [16]
inactive: all other assays above

COc1ccc(N)c(C)c1
not listed: [11]
inactive: all other assays above

O=Cc1ccc(CO)o1
not listed: [10] | [16]
inactive: all other assays above

CCC(C)O (stereo not drawn)
not listed: [10] | [13]
inactive: all other assays above

Cc1ccccc1C(N)=O
not listed: [10] | [11]
inactive: all other assays above

CN(C)CCCNCCCN
not listed: [12]
inactive: all other assays above

O=C(O)CNC(=O)c1ccc([N+](=O)[O-])cc1
not listed: [11]
inactive: all other assays above

CCCCCCC(=O)O
not listed: [8]
inactive: all other assays above

Cc1ccc(Br)cc1
not listed: [8]
inactive: all other assays above

O=C1C=CCCC1
not listed: [12]
inactive: all other assays above

O=C(O)CCSSCCC(=O)O
not listed: [10]
inactive: all other assays above
